In the library only some 2.8% were active in any assay of this set; here they are far more common.
PAX8 inh HTS – PAX8 transcriptional activity inhibition; RMG-I TPO-luciferase reporter, SteadyGlo, 24 h; actives 1.2% (n = 360,000); AID 652154; inhibition, % at 12.6 µM;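 active means mean replicate inhibition at least 60% with every replicate also reaching 60%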;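 further: luciferase light reporting Pax8 driven TPO promoter activity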
LMP1 NFkB inh – reduces LMP1-driven NF-kappaB luciferase signal. LMP1-induced NF-kappaB luciferase reporter cells, luminescence. inhibition, % at 12.5 µM. actives 0.69% (n = 350,000); in the data active means inhibition above about 41%
NSD2 inh – blocks human histone methyltransferase NSD2; O96028; NSD2 peptide methylation, AlphaScreen, 120 min; inhibition, % at 12.5 µM; actives 0.54% (n = 310,000); AID 743445; in the data active means inhibition above about 50%
Target sequence (O96028 whole entry, looked up): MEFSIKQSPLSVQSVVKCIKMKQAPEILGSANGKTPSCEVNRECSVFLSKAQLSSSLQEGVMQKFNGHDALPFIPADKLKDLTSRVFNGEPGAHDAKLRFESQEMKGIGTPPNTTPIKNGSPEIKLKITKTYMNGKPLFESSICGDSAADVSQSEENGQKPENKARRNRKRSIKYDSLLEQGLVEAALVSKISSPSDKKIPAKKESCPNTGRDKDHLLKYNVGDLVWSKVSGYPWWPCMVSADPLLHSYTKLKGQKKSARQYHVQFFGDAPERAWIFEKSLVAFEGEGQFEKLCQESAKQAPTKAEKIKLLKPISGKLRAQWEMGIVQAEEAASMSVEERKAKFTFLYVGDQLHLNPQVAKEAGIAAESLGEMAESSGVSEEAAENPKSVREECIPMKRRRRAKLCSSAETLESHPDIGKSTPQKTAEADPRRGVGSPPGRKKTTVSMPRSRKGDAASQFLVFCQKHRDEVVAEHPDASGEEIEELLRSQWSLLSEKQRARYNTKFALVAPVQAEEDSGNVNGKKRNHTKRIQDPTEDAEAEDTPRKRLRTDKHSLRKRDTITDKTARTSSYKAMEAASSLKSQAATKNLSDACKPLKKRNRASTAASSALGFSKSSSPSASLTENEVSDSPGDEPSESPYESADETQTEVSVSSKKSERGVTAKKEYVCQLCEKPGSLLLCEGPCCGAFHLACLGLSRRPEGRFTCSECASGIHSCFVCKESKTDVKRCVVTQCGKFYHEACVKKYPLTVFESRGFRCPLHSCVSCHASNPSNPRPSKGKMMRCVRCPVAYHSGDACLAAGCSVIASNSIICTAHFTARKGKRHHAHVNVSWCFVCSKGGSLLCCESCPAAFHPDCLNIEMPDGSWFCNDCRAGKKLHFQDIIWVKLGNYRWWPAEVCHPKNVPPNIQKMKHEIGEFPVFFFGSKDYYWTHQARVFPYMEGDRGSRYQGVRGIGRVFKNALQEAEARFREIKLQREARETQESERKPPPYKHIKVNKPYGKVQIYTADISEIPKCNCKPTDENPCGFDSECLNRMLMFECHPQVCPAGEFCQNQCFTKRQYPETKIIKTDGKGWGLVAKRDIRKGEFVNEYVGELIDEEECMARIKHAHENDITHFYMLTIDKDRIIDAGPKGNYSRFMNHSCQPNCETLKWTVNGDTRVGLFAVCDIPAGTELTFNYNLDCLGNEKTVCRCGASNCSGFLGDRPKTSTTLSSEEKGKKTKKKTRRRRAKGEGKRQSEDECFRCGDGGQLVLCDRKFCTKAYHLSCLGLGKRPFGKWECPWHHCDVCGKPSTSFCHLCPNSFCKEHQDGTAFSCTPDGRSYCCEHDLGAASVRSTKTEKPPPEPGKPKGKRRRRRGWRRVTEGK
Env fusion inh – blocks HIV Env-driven cell-cell fusion; HeLa-JRFL Env/CEM21 cell fusion, luciferase; inhibition, % at 12.3 µM; actives 1.1% (n = 360,000); AID 651610;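 active means mean replicate inhibition score of at least 50 and every replicate individually at or above 50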
N-glyco inh – N-linked glycosylation inhibition. D54 ERlucT glycosylation luciferase reporter, 24 h; percent of 100 nM tunicamycin response. reporter increase, % at 12.5 µM. actives 0.23% (n = 360,000);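 active means mean luciferase reporter signal, scaled so untreated is 0 and the glycosylation-blocking control 100, at or above a set limit in every replicate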;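 further: luciferase carries N-glycosylation sites so blocking glycosylation raises the light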
Shn3 3UTR inh – reduces Shn3 3'UTR luciferase signal in osteoblasts. Clone20 osteoblast Shn3 3'UTR firefly luciferase, 24 h. inhibition, % at 12.5 µM. actives 0.52% (n = 360,000);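 active means mean inhibition of at least 75% with every replicate also reaching 75%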
Numbers stand for hits; n = inactive; x = no result shown; ! = a repeat was not active; [ ] = dose if it differs, or a comment.

SMILES | PAX8 inh HTS | LMP1 NFkB inh | NSD2 inh | Env fusion inh | N-glyco inh | Shn3 3UTR inh
Oc1[nH]c2ccccc2c1N=Nc1ccccn1 | n | n | n | n | n | n
O=C(Nc1ccc(F)cc1)N1C[C@H]2[C@@H](c3ccccc31)[C@@H](CO)N2C(=O)Cc1ccccc1 | n | x | x | x | x | x
COCCCNc1nc2c(c(=O)n(Cc3ccc(Cl)cc3)c(=O)n2C)n1C | n | n | n | n | n | n
C[C@@H]1CN([C@H](C)CO)C(=O)c2cc(NC(=O)CCCN(C)C)ccc2O[C@@H](C)CCCCO[C@@H]1CN(C)S(=O)(=O)c1ccccc1 | n | x | x | n | x | x
Nc1nc(N)c2cc(S(=O)(=O)c3cccc(C(F)(F)F)c3)ccc2n1 | n | n | n | n | n | 85.3
C[C@@H]1CN([C@@H](C)CO)C(=O)c2cccc(NS(=O)(=O)c3ccc(Cl)cc3)c2O[C@@H]1CN(C)Cc1ccc(-c2ccccc2)cc1 | 65 | x | x | n | x | x
Cc1csc(N=Nc2ccc(N(C)C)cc2)[n+]1[O-] | 68 | 55 | n | n | n | n
Cc1ccc(S(=O)(=O)Nc2ccc3c(c2)C(=O)N([C@@H](C)CO)C[C@H](C)[C@@H](CN(C)Cc2ccc(Cl)c(Cl)c2)OCCCC[C@@H](C)O3)cc1 | 103 | x | x | n | x | x
CC(C)NC(=O)N[C@@H]1CC[C@H](CC(=O)NCCN2CCCC2)O[C@H]1CO | n | x | x | n | x | x
O=C(C[C@@H]1C=C[C@H](NC(=O)c2ccc(F)cc2)[C@@H](CO)O1)NCCc1ccncc1 | n | x | x | n | x | x
Cc1nnc(NC(=O)C2CCCCC2)s1 | x | n | n | 65 | n | n
C=CCNc1nc(N2CCOCC2)c(C#N)c2c1CN(C)CC2 | x | n | x | n | n | 97
CCN1C(=O)[C@H]2[C@@H](c3ccc(C)cc3)N3C(=O)N(c4cccc(Cl)c4)C(=O)[C@@]3(Cc3ccc(Cl)cc3)[C@H]2C1=O | n | n | x | 58.8 | n | n
Cc1nc2[nH]c(=S)[nH]c(=O)c2nc1C | n | n | n | n | n | n
CC1CC(C)CN(C(=O)COC(=O)CN2C(=O)c3ccccc3C2=O)C1 (stereo not given) | n | n | n | n | n | n
CCCCCCCCCCOC(=O)Cn1c(COc2cccc(C)c2)[n+](C)c2ccccc21 | n | n | n | n | n | n
Cc1ccc(Cn2ncc3c(N4CCN(Cc5ccc(Cl)cc5)CC4)ncnc32)cc1 | x | n | n | 96 | n | n
C=CCc1c(Cl)nc(C)nc1NCc1ccccc1 | n | n | n | 59 | n | n
CN(C)CCOc1ccc(-c2c(-c3ccccc3)sc3ccccc23)cc1 | 80 | n | x | n | n | n
O=c1c(O)c(-c2ccc(O)c(O)c2)oc2cc(O)cc(O)c12 | n | 90 | x | n | n | n
Cc1ccccc1-c1nc(CN2CCC(C(=O)NCCCN3CCCC(C)C3)CC2)c(C)o1 (stereo not given) | n | n | n | n | n | n
N=C(N)c1ccc(OCCCCCOc2ccc(C(=N)N)cc2)cc1 | 83.4 | n | x | x | n | n
Cc1cc(C)c(S(=O)(=O)N2CCN(C(=O)CCOc3ccccc3C)CC2)c(C)c1 | n | 64 | x | n | n | n
C[C@@H]1CN([C@@H](C)CO)C(=O)CCCn2nncc2CO[C@H]1CN(C)C(=O)Nc1ccc(-c2cccs2)cc1 | 84.4 | n | x | n | n | n
COc1cc(C2C(C#N)=C(N)Oc3cc(O)ccc32)cc2c1OCO2 (stereo not given) | x | n | x | x | n | n
SMILES | PAX8 inh HTS | LMP1 NFkB inh | NSD2 inh | Env fusion inh | N-glyco inh | Shn3 3UTR inh
C=CCn1c(C)cc(C(=O)CN2C(=O)NC3(CCCc4ccccc43)C2=O)c1C (stereo not given) | x | n | n | x | n | n
COc1ccc(NC(=O)CN(C)C(=O)c2cccc(S(=O)(=O)N3CCN(Cc4ccccc4)CC3)c2)cc1 | x | n | n | x | n | n
C/C(=N\NC(=O)c1c([N+](=O)[O-])c(C)nn1C)c1ccc(NC(=O)C2CCCC2)cc1 | n | n | n | n | 33.1 | n
CC[C@@]12C(=O)N(c3cccc(Cl)c3)C(=O)N1[C@H](c1ccc(Br)cc1)[C@@H]1C(=O)N(C(C)(C)C)C(=O)[C@@H]12 | n | n | x | 84 | n | n
C[C@H]1CN([C@@H](C)CO)S(=O)(=O)c2ccc(-c3cncnc3)cc2O[C@@H]1CN(C)C | x | x | x | n | x | x
COc1ccc(-n2nc(C#N)c(Cl)cc2=O)cc1 | 105 | n | x | n | n | n
COc1ccc(NS(=O)(=O)c2cc(NC(=O)Cc3ccccc3F)ccc2N2CCOCC2)cc1 | x | x | n | x | x | x
COc1ccc(F)cc1-c1cc(NC=O)c2ncc(-c3cc(OC)c(OC)c(OC)c3)n2c1 | 90.1 | x | n | n | n | n
CN(CCC#N)C(=S)Nc1ccc(F)cc1 | n | 57 | n | n | n | n
CC(C)C[C@@]12C(=O)N(c3ccc(Br)cc3)C(=O)N1[C@H](c1ccc(Br)cc1)[C@@H]1C(=O)N(C(C)(C)C)C(=O)[C@@H]12 | n | n | x | 80 | n | n
CC(C)NC(=O)Nc1ccc2c(c1)C(=O)N([C@@H](C)CO)C[C@H](C)[C@H](CN(C)C(=O)NC1CCCCC1)OCCCC[C@H](C)O2 | n | x | x | n | x | x
CCc1cc(OCCN(C)C)ccc1Cl | n | n | n | n | n | n
COC(=O)C1CCCN1C(C(=O)NC1CCCCC1)c1ccc(Cl)cc1 (stereo not given) | n | n | x | 65.6 | n | n
NC(=O)c1ccsc1NC(=O)CCS(=O)(=O)c1ccccc1 | n | n | n | n | n | n
CCn1c2ccccc2c2cc(NC(=O)COC(=O)c3ccccc3O)ccc21 | n | n | n | n | n | n
COc1ccc(Cn2c(SCc3ccc(C)cc3)nc3cc(OC)c(OC)cc3c2=N)cc1Cl | 109.3 | 90.4 | x | 122.4 | n | n
N=C1/C(=C/c2cccn2Cc2ccc(Cl)cc2)C(=O)N=C2SC=CN12 | x | n | n | 62.9 | n | n
CCCCN1C(=O)C(=O)c2cc(C)ccc21 | x | x | n | x | x | x
O=C(c1cccnc1)N1CCCCN2[C@H](CO)[C@H](c3ccc(C#Cc4ccccc4)cc3)[C@@H]2C1 | n | x | x | x | x | x
Cc1cc(C[n+]2cc(Br)ccc2N)c2ncccc2c1 | n | n | n | n | n | 91.9

Compound activity as filed in PubChem BioAssay.
